This passage reports binding signal results from paper PMC7862700, “An all-to-all approach to the identification of sequence-specific readers for epigenetic DNA modifications on cytosine”.

What all share (assay): DAPPL (digital affinity profiling via proximity ligation, sequencing); 10 mM Tris-HCl pH 7.5, 50 mM NaCl, 1 mM DTT, 4% glycerol, room temperature, 30 min; GST-TFs on glutathione beads, 16-mer random dsDNA library, 0.1% formaldehyde crosslink after washing; high values mean tight binding
Holding throughout (details): protein: recombinant; tags: N-terminal GST; dsDNA, one strand shown

The target in one test is T1, ELK4 (Homo sapiens, UniProt P28324-2 1-405).
T1 sequence: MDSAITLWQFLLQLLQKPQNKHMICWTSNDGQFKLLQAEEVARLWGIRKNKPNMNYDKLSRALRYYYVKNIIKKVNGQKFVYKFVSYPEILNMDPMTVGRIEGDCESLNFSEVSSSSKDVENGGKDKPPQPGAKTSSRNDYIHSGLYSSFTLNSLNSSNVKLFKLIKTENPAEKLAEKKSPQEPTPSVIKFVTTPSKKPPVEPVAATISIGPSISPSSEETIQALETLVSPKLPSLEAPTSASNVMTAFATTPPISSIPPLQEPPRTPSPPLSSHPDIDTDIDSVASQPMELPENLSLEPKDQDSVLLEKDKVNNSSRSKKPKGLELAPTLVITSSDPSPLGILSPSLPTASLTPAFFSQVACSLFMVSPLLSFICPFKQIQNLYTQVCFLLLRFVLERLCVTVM
The gist of the method: (§1)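 Each value of binding signal is a hexamer's read frequency for a factor divided by the same hexamer's frequency in the tag-only sample. Barcoded, bead-captured GST fusions of human transcription factors made in yeast were pooled with that sample and incubated with 200 nmole of a random double-stranded 16-mer DNA library in Tris/NaCl/DTT/glycerol buffer at room temperature for 30 min. Washing, 0.1% formaldehyde crosslinking, proximity ligation, PCR and Illumina NextSeq500 sequencing followed.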

For a further test, the target named is T2, ELF3 (Homo sapiens, UniProt P78545 1-371).
T2 sequence: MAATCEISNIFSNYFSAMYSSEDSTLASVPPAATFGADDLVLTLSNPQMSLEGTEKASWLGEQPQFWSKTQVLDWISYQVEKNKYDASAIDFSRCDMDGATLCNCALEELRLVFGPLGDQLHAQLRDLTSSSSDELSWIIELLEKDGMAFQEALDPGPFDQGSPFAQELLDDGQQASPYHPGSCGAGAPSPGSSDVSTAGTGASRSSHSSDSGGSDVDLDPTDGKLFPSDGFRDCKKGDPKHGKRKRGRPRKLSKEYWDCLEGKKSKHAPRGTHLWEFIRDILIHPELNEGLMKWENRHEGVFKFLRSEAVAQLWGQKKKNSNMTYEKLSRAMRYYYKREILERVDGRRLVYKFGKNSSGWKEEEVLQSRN
A digest of the protocol: as §1

The next test concerns the target ETV1 (Homo sapiens, UniProt P50549 1-477). The gist of the method:
as §1

Another test addresses T3, ERF (Homo sapiens, UniProt P50548 1-548).
T3 sequence: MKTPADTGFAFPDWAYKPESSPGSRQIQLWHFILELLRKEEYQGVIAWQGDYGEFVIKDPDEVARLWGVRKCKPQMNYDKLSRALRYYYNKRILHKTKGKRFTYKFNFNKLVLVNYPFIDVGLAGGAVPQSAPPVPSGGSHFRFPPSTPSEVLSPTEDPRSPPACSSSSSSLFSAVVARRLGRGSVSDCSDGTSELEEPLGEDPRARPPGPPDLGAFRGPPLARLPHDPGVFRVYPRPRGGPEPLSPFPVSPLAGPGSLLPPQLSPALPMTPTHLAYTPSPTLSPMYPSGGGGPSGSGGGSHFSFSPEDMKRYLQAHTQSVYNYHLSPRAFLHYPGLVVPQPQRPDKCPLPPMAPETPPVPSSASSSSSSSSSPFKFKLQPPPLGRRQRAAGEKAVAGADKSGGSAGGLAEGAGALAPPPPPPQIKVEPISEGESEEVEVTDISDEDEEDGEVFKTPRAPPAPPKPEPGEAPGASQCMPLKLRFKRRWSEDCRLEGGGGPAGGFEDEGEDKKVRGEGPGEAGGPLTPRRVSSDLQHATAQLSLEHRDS
A digest of the protocol: as §1

The target of a further test is T4, ETV3L (Homo sapiens, UniProt Q6ZN32 1-361).
T4 sequence: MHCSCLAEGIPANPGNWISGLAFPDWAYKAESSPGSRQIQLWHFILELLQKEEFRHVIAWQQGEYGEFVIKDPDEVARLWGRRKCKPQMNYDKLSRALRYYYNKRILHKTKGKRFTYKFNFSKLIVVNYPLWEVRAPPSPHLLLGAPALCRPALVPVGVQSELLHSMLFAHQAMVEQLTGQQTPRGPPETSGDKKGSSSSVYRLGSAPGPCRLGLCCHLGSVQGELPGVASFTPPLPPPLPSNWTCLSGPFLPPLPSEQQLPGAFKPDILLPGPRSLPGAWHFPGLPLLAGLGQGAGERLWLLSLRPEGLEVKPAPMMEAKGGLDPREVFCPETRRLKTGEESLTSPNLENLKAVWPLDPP
A digest of the protocol:
as §1

For another test, the target named is T5, ETS2 (Homo sapiens, UniProt P15036 1-469).
T5 sequence: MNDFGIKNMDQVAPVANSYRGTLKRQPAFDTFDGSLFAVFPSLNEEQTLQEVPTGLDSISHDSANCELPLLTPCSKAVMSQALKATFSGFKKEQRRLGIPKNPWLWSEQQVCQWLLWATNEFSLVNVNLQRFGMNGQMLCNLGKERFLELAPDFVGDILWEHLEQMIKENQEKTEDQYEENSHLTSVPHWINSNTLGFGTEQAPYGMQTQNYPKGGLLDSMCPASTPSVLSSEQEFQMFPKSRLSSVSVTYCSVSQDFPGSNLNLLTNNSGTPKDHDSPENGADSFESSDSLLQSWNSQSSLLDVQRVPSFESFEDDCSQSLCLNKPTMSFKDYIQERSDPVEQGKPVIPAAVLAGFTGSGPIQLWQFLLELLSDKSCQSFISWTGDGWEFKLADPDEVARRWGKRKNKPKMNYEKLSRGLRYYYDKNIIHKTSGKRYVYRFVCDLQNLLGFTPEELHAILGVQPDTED
A digest of the protocol:
as §1

Another test addresses T6, SPDEF (Homo sapiens, UniProt O95238 1-335).
T6 sequence: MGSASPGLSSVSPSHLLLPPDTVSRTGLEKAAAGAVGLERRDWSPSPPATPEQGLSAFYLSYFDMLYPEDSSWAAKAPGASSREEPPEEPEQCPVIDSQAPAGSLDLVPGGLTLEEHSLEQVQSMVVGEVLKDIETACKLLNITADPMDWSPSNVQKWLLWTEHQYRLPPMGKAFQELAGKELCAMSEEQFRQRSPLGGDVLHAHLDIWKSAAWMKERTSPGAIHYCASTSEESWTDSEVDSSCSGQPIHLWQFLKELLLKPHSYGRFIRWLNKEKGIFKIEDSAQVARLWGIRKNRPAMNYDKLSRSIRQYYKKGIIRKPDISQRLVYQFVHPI
The gist of the method: as §1

In the next test the target is T7, ETV7 (Homo sapiens, UniProt Q9Y603 1-341).
T7 sequence: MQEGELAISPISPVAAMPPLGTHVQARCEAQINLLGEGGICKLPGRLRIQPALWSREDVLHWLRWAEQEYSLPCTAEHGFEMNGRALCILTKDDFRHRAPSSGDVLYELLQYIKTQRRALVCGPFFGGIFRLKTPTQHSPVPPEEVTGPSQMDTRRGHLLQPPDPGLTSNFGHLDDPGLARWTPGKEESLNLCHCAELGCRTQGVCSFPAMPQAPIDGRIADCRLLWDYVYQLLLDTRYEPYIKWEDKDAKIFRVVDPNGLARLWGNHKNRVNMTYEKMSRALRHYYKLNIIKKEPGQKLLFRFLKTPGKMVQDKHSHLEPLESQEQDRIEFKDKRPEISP
The gist of the method:
as §1

The next test concerns the target T8, ETV3 (Homo sapiens, UniProt P41162-2 1-143).
T8 sequence: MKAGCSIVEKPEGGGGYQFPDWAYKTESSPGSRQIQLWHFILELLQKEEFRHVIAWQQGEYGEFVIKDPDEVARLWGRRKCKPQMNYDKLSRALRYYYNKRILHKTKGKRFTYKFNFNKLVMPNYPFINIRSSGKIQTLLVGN
The gist of the method:
as §1

In a further test the target is ETV6 (Homo sapiens, UniProt P41212 1-452). A digest of the protocol:
as §1

ETV6, sequence (P41212 whole entry): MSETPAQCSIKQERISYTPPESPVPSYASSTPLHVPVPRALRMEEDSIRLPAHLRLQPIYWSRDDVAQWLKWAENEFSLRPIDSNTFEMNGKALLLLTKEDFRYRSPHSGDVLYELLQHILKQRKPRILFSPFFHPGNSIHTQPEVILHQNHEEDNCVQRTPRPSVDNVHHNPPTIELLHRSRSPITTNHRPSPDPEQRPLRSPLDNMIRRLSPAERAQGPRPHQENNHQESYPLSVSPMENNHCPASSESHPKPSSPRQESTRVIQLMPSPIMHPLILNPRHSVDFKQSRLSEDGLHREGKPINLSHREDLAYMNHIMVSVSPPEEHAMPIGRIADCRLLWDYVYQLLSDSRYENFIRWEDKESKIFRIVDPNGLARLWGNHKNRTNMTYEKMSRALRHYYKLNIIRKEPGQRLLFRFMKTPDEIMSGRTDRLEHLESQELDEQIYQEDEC
ETV1, sequence (P50549 whole entry): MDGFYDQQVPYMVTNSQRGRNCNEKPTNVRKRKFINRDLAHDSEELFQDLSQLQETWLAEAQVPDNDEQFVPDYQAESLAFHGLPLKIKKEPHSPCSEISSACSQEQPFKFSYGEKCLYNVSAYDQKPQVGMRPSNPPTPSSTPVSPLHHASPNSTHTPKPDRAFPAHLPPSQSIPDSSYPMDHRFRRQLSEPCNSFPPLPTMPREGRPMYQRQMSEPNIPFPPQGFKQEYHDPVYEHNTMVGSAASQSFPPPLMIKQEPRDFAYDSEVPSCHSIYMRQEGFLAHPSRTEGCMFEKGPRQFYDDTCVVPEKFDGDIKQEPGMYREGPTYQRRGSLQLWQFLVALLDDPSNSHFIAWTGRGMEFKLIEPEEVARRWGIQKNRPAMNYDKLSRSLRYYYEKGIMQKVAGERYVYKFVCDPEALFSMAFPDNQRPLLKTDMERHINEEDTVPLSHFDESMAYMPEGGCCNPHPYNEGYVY

Turning to CAAACA, the binding signal in the test with ELK4 was 1.13 fold enrichment (6-mer frequency, TF over GST control); with ELF3, 1.21 fold enrichment (6-mer frequency, TF over GST control); in the test with ETV1 it was 1.09 fold enrichment (6-mer frequency, TF over GST control); in the test with ERF it was 1.08 fold enrichment (6-mer frequency, TF over GST control); with ETV3L, 1.12 fold enrichment (6-mer frequency, TF over GST control); in the test with ETS2, 1.16 fold enrichment (6-mer frequency, TF over GST control). Besides, the binding signal with SPDEF was 1.12 fold enrichment (6-mer frequency, TF over GST control); in the test with ETV7 it was 1.07 fold enrichment (6-mer frequency, TF over GST control); in the test with ETV3, 1.13 fold enrichment (6-mer frequency, TF over GST control); in the test with ETV6, 1.1 fold enrichment (6-mer frequency, TF over GST control).
